# Reference: PubChem BioAssay (EPA / NIEHS)
# Calls of active or inactive are those of the source. The calls were made as follows: active = hit-call score of the fitted dose curve at least 0.9, where 1 is the maximum; inactive = score below 0.9.
# Columns and labels:
# [1] = APR_HepG2_MitoticArrest_72hr: Apredica 72-hour HepG2 Assay for Mitotic Arrest (AID 2282918); conditions: high-content imaging, actives raise or lower the signal
# Method in brief: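 HepG2 cells were exposed for 72 hr to compound at 0.39–200 uM (10 concentrations, duplicate) in 0.5% v/v DMSO, fixed in 3.7% formaldehyde, immunostained for phospho-histone H3 with Hoechst 33342 and imaged by high-content fluorescence; bidirectional fits versus DMSO.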
# [2] = APR_HepG2_StressKinase_72hr: Apredica 72-hour HepG2 Assay for Stress Kinase (AID 2282921); conditions: HepG2 stress kinase (phospho-c-Jun) imaging, actives raise or lower the signal
# Method in brief: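 After a 72 h compound treatment spanning 0.39 to 200 uM, formaldehyde-fixed cells are labelled for phosphorylated c-Jun and nuclei, imaged by automated fluorescence microscopy, and activity is fitted in both directions relative to DMSO controls.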
# [3] = APR_HepG2_StressKinase_24hr: Apredica 24-hour HepG2 Assay for Stress Kinase (AID 2282922); conditions: HepG2 stress kinase (phospho-c-Jun) imaging, actives raise or lower the signal
# Method in brief: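 After 24 hr compound treatment (up to 200 uM, final DMSO 0.5% v/v), HepG2 cells are fixed and multiplex-labeled; phospho-c-Jun intensity is captured by high-content fluorescence imaging and analyzed relative to DMSO.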
# [4] = APR_HepG2_NuclearSize_72hr: Apredica 72-hour HepG2 Assay for Nuclear Size (AID 2282925); conditions: high-content imaging, actives raise or lower the signal
# Method in brief: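 Compounds (0.39–200 uM, final DMSO 0.5%) were applied to HepG2 for 72 hr. Cells were then formaldehyde-fixed, permeabilized and labelled with Hoechst 33342. Nuclear diameter was quantified from six images per well.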
# [5] = ATG_CRE_CIS: Attagene CIS-FACTORIAL HepG2 Assay for human cAMP Responsive Element (CRE) binding protein 3 (AID 2282926); conditions: HepG2 CRE cis-reporter, Attagene multiplexed mRNA; actives raise or lower the signal
# Method in brief: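 Capillary electrophoresis of 6-FAM-labelled, HpaI-digested PCR products quantified reporter transcripts. These came from HepG2 transiently transfected with cis-element reporters and exposed to test chemicals for 24 hours, with DMSO defining baseline activity.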
# [6] = biological target: CCAAT/enhancer-binding protein beta (Homo sapiens) (UniProt P17676); assay: ATG_C_EBP_CIS: Attagene CIS-FACTORIAL HepG2 Assay for human CCAAT/Enhancer Binding Protein (C/EBP) beta (AID 2282927); conditions: HepG2 Attagene cis-factorial transcription factor reporter; actives raise or lower the signal
# Sequence of CCAAT/enhancer-binding protein beta (Homo sapiens) (P17676 whole entry, looked up): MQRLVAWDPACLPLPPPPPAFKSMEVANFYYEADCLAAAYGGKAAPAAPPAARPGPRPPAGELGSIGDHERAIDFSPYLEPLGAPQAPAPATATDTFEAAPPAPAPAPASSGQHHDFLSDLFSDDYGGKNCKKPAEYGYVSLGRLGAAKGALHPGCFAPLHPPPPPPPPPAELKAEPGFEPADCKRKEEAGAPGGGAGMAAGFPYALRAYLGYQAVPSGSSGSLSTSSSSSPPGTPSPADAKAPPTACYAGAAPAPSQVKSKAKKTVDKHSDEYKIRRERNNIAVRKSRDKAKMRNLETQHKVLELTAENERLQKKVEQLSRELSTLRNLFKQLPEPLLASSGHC
# Method in brief: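 Following a 24 h incubation with test chemical, transfected HepG2 cells yielded RNA whose reporter transcripts were quantified by RT-PCR and fluorescent capillary electrophoresis, with DMSO serving as baseline for bidirectional fitting.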
# [7] = ATG_CMV_CIS: Attagene CIS-FACTORIAL HepG2 Assay for human CMV (Internal Marker) (AID 2282928); conditions: HepG2 CMV promoter reporter, transcription factor profiling; actives raise or lower the signal;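 also: endpoint acts as a background internal control marker rather than a target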
# Method in brief: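 24 h chemical treatment, HepG2 with transient multi-reporter transfection; RNA → oligo(dT) RT → PCR → 6-FAM extension → HpaI digest → CE fluorescence. Bidirectional fit, DMSO negative control.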
# [8] = ATG_DR4_LXR_CIS: Attagene CIS-FACTORIAL HepG2 Assay for human Liver X Receptor (LXR), DR4 submotif (AID 2282929); conditions: HepG2 Attagene DR4 cis-reporter, mRNA transcription; actives raise or lower the signal
# Method in brief: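 Transiently transfected HepG2 liver cells; cis-regulated reporters; 24 h dosing. RT-PCR plus CE read-out of reporter mRNA. DMSO baseline, bidirectional curve fitting.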
# [9] = biological target: Aryl hydrocarbon receptor (Homo sapiens) (UniProt P35869); assay: ATG_Ahr_CIS: Attagene CIS-FACTORIAL HepG2 Assay for human Aryl Hydrocarbon Receptor (Ahr) (AID 2282930); conditions: HepG2 AhR cis-factorial reporter transcription; actives raise or lower the signal
# Sequence of Aryl hydrocarbon receptor (Homo sapiens) (P35869 whole entry, looked up): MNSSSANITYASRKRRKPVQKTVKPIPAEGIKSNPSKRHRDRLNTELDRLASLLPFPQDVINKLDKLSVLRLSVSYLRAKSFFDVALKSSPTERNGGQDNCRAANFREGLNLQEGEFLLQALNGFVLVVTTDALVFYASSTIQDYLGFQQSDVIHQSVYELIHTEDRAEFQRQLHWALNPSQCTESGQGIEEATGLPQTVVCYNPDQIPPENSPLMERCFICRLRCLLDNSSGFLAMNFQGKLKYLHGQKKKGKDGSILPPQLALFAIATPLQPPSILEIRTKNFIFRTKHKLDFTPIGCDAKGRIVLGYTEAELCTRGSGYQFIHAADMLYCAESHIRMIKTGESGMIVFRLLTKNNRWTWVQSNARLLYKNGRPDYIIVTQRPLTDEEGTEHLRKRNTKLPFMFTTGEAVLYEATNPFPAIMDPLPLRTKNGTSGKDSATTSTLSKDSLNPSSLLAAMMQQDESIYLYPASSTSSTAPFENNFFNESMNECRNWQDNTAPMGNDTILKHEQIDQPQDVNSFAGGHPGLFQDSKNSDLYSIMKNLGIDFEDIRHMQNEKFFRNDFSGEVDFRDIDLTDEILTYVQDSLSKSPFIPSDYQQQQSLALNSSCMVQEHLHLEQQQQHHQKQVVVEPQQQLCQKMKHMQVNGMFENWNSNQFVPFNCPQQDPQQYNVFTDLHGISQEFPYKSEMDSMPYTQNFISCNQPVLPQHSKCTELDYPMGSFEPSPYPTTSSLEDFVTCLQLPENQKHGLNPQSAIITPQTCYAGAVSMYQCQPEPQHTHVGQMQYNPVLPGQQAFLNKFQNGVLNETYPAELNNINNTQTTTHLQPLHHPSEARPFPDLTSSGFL
# Method in brief: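 Values derive from bidirectional fitting against DMSO negative control. Underlying signal: cis-element reporter mRNA in transiently transfected HepG2, harvested 24 h post-dose and measured by RT-PCR plus capillary electrophoresis.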
# [10] = ATG_AP_1_CIS: Attagene CIS-FACTORIAL HepG2 Assay for human Activator Protein 1 (AP-1) (AID 2282931); conditions: HepG2 Attagene cis-factorial AP-1 reporter mRNA; actives raise or lower the signal
# Method in brief: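 We transfected HepG2 cells transiently with a set of cis-regulated reporter transcription units, dosed them for 24 h, and quantified reporter mRNA via RT-PCR and capillary electrophoresis, scoring gain or loss of signal relative to DMSO.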
# [11] = ATG_AP_2_CIS: Attagene CIS-FACTORIAL HepG2 Assay for human Activator Protein 2 (AP-2) (AID 2282932); conditions: HepG2 AP-2 cis-reporter, Attagene transcription factor profiling; actives raise or lower the signal
# Method in brief: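 Cells (HepG2) transfected with promoter-driven reporter constructs, treated 24 h. Total RNA reverse-transcribed, reporter cDNA PCR-amplified, FAM-labelled by primer extension, digested, resolved by capillary electrophoresis. Activity fitted both directions versus DMSO.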
# [12] = ATG_BRE_CIS: Attagene CIS-FACTORIAL HepG2 Assay for human Bone Morphogenetic Protein (BMP) Response Element (BRE) (AID 2282933); conditions: HepG2 BMP response element reporter, Attagene transcription factor profiling; actives raise or lower the signal
# Method in brief: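 Multiplexed cis-reporter assay, HepG2, 24 h exposure. mRNA from reporter units quantified via RT-PCR/CE; DMSO baseline; bidirectional curve fit.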
# [13] = biological target: Retinoic acid receptor alpha (Homo sapiens) (UniProt P10276); assay: ATG_DR5_RAR_CIS: Attagene CIS-FACTORIAL HepG2 Assay for human Retinoic Acid Receptor Alpha (RARE), DR5 submotif (AID 2282934); conditions: HepG2 Attagene cis-factorial RARE DR5 reporter, mRNA; actives raise or lower the signal
# Sequence of Retinoic acid receptor alpha (Homo sapiens) (P10276 whole entry, looked up): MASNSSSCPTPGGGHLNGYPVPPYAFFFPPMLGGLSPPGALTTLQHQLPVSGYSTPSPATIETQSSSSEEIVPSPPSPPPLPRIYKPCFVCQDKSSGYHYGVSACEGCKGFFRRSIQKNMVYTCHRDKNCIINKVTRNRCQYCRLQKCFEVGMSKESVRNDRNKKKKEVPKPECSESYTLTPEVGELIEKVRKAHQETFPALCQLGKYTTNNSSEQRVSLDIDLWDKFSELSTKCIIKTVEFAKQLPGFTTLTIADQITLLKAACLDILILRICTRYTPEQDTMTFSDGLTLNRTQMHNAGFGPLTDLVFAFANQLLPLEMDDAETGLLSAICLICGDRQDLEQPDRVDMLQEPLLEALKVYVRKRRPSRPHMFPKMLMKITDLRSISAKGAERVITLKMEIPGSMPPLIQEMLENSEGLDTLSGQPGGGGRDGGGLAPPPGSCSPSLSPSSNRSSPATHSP
# Method in brief: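 Endpoint fitted in both directions relative to DMSO as negative control. It reflects DR5 cis-element reporter mRNA induction in transiently transfected HepG2 cells, measured 24 h after dosing through RT-PCR and fluorescent capillary electrophoresis.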
# [14] = biological target: Transcription factor E2F1 (Homo sapiens) (UniProt Q01094); assay: ATG_E2F_CIS: Attagene CIS-FACTORIAL HepG2 Assay for human E2F Transcription Factor 1 (AID 2282935); conditions: HepG2 Attagene cis-reporter, E2F reporter RNA transcripts; actives raise or lower the signal
# Sequence of Transcription factor E2F1 (Homo sapiens) (Q01094 whole entry, looked up): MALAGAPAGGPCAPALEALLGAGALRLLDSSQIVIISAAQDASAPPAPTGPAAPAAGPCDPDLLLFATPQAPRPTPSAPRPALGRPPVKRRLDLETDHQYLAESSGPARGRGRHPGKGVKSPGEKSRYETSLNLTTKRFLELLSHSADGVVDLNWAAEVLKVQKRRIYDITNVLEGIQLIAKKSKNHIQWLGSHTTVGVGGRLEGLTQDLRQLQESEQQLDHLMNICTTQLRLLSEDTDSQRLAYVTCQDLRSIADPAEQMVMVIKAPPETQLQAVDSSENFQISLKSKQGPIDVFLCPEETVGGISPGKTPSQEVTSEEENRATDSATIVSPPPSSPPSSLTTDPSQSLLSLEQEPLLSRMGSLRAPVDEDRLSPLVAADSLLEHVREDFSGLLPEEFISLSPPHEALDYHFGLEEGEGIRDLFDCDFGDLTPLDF
# Method in brief: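 First, HepG2 cells were transfected with reporter transcription units. Next, they were dosed for 24 h. Then RNA was isolated, converted to cDNA, PCR-amplified, FAM-labeled, HpaI-digested and analyzed by capillary electrophoresis.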
# [15] = ATG_E_Box_CIS: Attagene CIS-FACTORIAL HepG2 Assay for human Enhancer Box (E-box) (AID 2282936); conditions: HepG2 E-box cis-reporter transcription, actives raise or lower the signal
# Method in brief: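 Endogenous transcription factor activity was sensed in human HepG2 liver cells through transfected cis-promoter reporter units. After 24 h of dosing, total RNA was reverse-transcribed and reporter cDNA resolved by capillary electrophoresis.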
# [16] = ATG_M_61_CIS: Attagene CIS-FACTORIAL HepG2 Assay for M61 Transcription Factor (Internal Marker) (AID 2282937); conditions: HepG2 Attagene CIS-FACTORIAL M61 internal marker reporter; actives raise or lower the signal
# Method in brief: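 Multiplexed reporter mRNA assay, HepG2 human hepatoma cells, 24 h treatment. Signal: FAM-labelled, HpaI-digested RT-PCR fragments by CE. Fit: bidirectional, baseline DMSO.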
# [17] = ATG_EGR_CIS: Attagene CIS-FACTORIAL HepG2 Assay for human Early Growth Response 1 (EGR1) (AID 2282938); conditions: HepG2 Attagene CIS-FACTORIAL EGR reporter mRNA; actives raise or lower the signal
# Method in brief: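 Multiplexed cis-reporter system in human hepatoma HepG2 cells, transiently transfected. Cells are dosed for 24 h; reporter transcripts are amplified, fluorescently tagged and sized by capillary electrophoresis, with DMSO as negative control.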
# [18] = ATG_M_19_CIS: Attagene CIS-FACTORIAL HepG2 Assay for M19 Transcription Factor (Internal Marker) (AID 2282939); conditions: HepG2 Attagene CIS-FACTORIAL M19 internal marker reporter; actives raise or lower the signal
# Method in brief: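 Signals come from fluorescence of labelled reporter-specific PCR fragments resolved by capillary electrophoresis, following 24 h treatment of HepG2 cells transfected with cis-promoter reporter units; activity was fitted in both directions relative to DMSO.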
# [19] = ATG_ERE_CIS: Attagene CIS-FACTORIAL HepG2 Assay for Estrogen Response Element (ERE) (AID 2282940); conditions: HepG2 ERE cis-reporter, Attagene RNA transcript; actives raise or lower the signal
# Method in brief: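 Fluorescence of capillary-separated, FAM-labelled reporter cDNA fragments indicates reporter mRNA levels in HepG2 cells exposed to chemicals for 24 h. Transient transfection with cis-regulated units; data fitted in both directions against DMSO.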
structure (smiles),measurement,setting,value
O=C(O)C1(c2ccc3c(c2)OC[C@H](Cc2ccc(-c4ccccc4)cc2)[C@H]3O)CCCC1,AC50,[1],105 µM (active)
same,AC50,[2],116 µM (active)
same,AC50,[3],111 µM (active)
same,outcome,[4],inactive
same,outcome,[5],inactive
same,outcome,[6],inactive
same,AC50,[7],6.98 µM (active)
same,outcome,[8],inactive
same,outcome,[9],inactive
same,AC50,[10],19.7 µM (active)
same,outcome,[11],inactive
same,outcome,[12],inactive
same,outcome,[13],inactive
same,outcome,[14],inactive
same,outcome,[15],inactive
same,outcome,[16],inactive
same,outcome,[17],inactive
same,outcome,[18],inactive
O=C(N[C@H]1CN2CCC1CC2)c1ccc2c(c1)OCCO2,outcome,[1],inactive
same,outcome,[2],inactive
same,outcome,[3],inactive
same,outcome,[4],inactive
same,outcome,[5],inactive
same,outcome,[6],inactive
same,outcome,[7],inactive
same,outcome,[8],inactive
same,outcome,[9],inactive
same,outcome,[10],inactive
same,outcome,[11],inactive
same,outcome,[12],inactive
same,outcome,[13],inactive
same,outcome,[14],inactive
same,AC50,[15],72.7 µM (active)
same,outcome,[16],inactive
same,outcome,[17],inactive
same,outcome,[18],inactive
N#Cc1cccnc1,outcome,[1],inactive
same,outcome,[2],inactive
same,outcome,[3],inactive
same,outcome,[4],inactive
same,outcome,[5],inactive
same,outcome,[6],inactive
same,outcome,[7],inactive
same,outcome,[9],inactive
same,outcome,[11],inactive
same,outcome,[12],inactive
same,outcome,[14],inactive
same,outcome,[15],inactive
same,outcome,[16],inactive
same,outcome,[17],inactive
same,outcome,[18],inactive
same,outcome,[19],inactive
ClCc1ccccc1Cl,AC50,[5],83.5 µM (active)
same,outcome,[6],inactive
same,outcome,[7],inactive
same,AC50,[8],50.6 µM (active)
same,outcome,[9],inactive
same,outcome,[10],inactive
same,outcome,[11],inactive
same,outcome,[12],inactive
same,outcome,[13],inactive
same,outcome,[14],inactive
same,outcome,[15],inactive
same,outcome,[16],inactive
same,outcome,[17],inactive
same,outcome,[18],inactive
CCOC(=O)c1ccccc1S(=O)(=O)NC(=O)Nc1nc(Cl)cc(OC)n1,outcome,[5],inactive
same,outcome,[6],inactive
same,outcome,[7],inactive
same,outcome,[8],inactive
same,outcome,[9],inactive
same,outcome,[10],inactive
same,outcome,[11],inactive
same,outcome,[12],inactive
same,outcome,[13],inactive
same,outcome,[14],inactive
same,outcome,[15],inactive
same,outcome,[16],inactive
same,outcome,[17],inactive
same,outcome,[18],inactive
CCCCCCCCCCBr,outcome,[5],inactive
same,outcome,[6],inactive
same,AC50,[7],163 µM (active)
same,outcome,[8],inactive
same,outcome,[9],inactive
same,outcome,[10],inactive
same,outcome,[11],inactive
same,outcome,[12],inactive
same,outcome,[13],inactive
same,outcome,[14],inactive
same,outcome,[15],inactive
same,outcome,[16],inactive
same,outcome,[17],inactive
same,outcome,[18],inactive
same,outcome,[19],inactive
CC(C)(COCC1CO1)COCC1CO1 (configuration not stated),outcome,[5],inactive
same,outcome,[6],inactive
same,outcome,[7],inactive
same,outcome,[8],inactive
same,outcome,[9],inactive
same,outcome,[10],inactive
same,outcome,[11],inactive
same,outcome,[12],inactive
same,outcome,[13],inactive
same,outcome,[14],inactive
same,outcome,[15],inactive
same,outcome,[16],inactive
same,outcome,[17],inactive
same,outcome,[18],inactive
Cc1cccc(OP(=O)(Oc2cccc(C)c2)Oc2cccc(C)c2)c1,outcome,[5],inactive
same,outcome,[6],inactive
same,outcome,[7],inactive
same,outcome,[8],inactive
same,outcome,[9],inactive
same,outcome,[10],inactive
same,outcome,[11],inactive
same,outcome,[12],inactive
same,outcome,[13],inactive
same,outcome,[14],inactive
same,outcome,[15],inactive
same,outcome,[16],inactive
same,outcome,[17],inactive
same,outcome,[18],inactive
CC(C)CC(C)(c1ccc(O)cc1)c1ccc(O)cc1,outcome,[5],inactive
same,outcome,[6],inactive
same,outcome,[7],inactive
same,AC50,[8],11.1 µM (active)
same,outcome,[9],inactive
same,AC50,[10],11.1 µM (active)
same,outcome,[11],inactive
same,outcome,[12],inactive
same,outcome,[13],inactive
same,outcome,[14],inactive
same,outcome,[15],inactive
same,outcome,[16],inactive
same,AC50,[17],17.5 µM (active)
same,outcome,[18],inactive
